Source: ChEMBL document CHEMBL3988442, “University of Dundee, Small-Polar-MMV Screening Library” (2021)
Screen size: about 48,000 compounds; about 13,000 (27%) showed an effect of 50% or more. The list shows a part of the results.

The compounds below were run on Wolbachia pipientis (assay: Anti-Wolbachia Cell-Based Screen). Conditions: 5 µM.
Assay type: functional
Parameters: scale not given: in the data most compounds retested in dose-response had high values

Row | Structure (SMILES) | Percent Effect [%]
1 | CCN1CCCC(O)(CNCc2ccc3c(c2)OCO3)C1 (centres undefined) | -9.558
2 | CN(C)CCO[C@@H]1CC[C@H]2[C@H]1OCCN2C(=O)c1ccncc1 | 113.2
3 | CCCC(C)(C)NC(=O)c1cnc(CC)s1 | -7.388
4 | O=C(c1cccnc1)N1C[C@@H]2CC[C@H](C1)N(Cc1ccc(F)cc1Cl)C2 | -16.95
5 | CCC(NS(=O)(=O)c1ccc(C(=O)NC2CC2)cc1)c1ccnn1C (centres undefined) | -9.031
6 | CCCN1CCC(Cc2nn3c(C(C)C)nnc3s2)CC1 | -24.84
7 | O=C(c1cc(C2CC2)no1)N1C[C@H]2CC[C@@H]1CN(Cc1ccccn1)C2 | -3.322
8 | CCC1(C(=O)O)CCCN(C(=O)c2ccc(N3CCN(C)CC3)cc2)C1 (centres undefined) | 4.53
9 | CNC(=O)C(NC(=O)c1c(C)noc1C)c1ccc(F)c(F)c1 (centres undefined) | 1.933
10 | CC(O)Cc1cn(CC2CCN(C3CCSCC3)CC2)nn1 (centres undefined) | -14.87
11 | CNc1cccc(C2CCCN(C(=O)c3ccncc3)C2)n1 (centres undefined) | -7.86
12 | CCn1cc2c(n1)CN(Cc1ccc(C)o1)CC2COCC1CC1.O=C(O)C(F)(F)F (centres undefined) | 26.1
13 | CSCc1cccc(C(=O)N2CCN(CC(C)O)CC2)c1 (centres undefined) | -7.975
14 | Br.Cc1cc(C)c(N(CC(O)CNCc2ccccc2)S(C)(=O)=O)c(C)c1 (centres undefined) | 104.6
15 | CCNc1nc(-c2cccnc2)c(-c2ccnc(N3CCOCC3)n2)s1 | 59.36
16 | CN1CCCC(N2CCN(c3cc(C(F)(F)F)ccn3)CC2)C1 (centres undefined) | -11.03
17 | CC(C)Oc1ccc(CN2CCC(c3n[nH]c4ncccc34)CC2)cc1 | 97.82
18 | CNC(=O)C1(c2cnccn2)CCCN1C(=O)c1ccccn1 (centres undefined) | 81.35
19 | Cc1nnc([C@H]2C[C@H]3OCC[C@H]3N(S(=O)(=O)CC(C)C)C2)o1 | -13.43
20 | CCN(CC1CCOC1)C(=O)NCc1nnc2n1CCC2 (centres undefined) | 118.1
21 | CC(C)n1nc(Cn2cccn2)c2c1CN(C1CCOCC1)C2.O=C(O)C(F)(F)F | -12.7
22 | Cc1ccc2nc(C3CCCN3Cc3scnc3C)[nH]c2c1 (centres undefined) | -7.773
23 | CC(C)(CNC(=O)C1(c2ccccc2)CCOCC1)C(=O)O | 1.32

Row | Structure (SMILES) | Percent Effect [%]
24 | CC(=O)NCCNc1nccc(CCC(F)(F)F)n1 | -2.049
25 | CC(C)Cc1cc(NC(=O)c2ccc(=O)[nH]n2)n(C)n1 | 9.079
26 | Cc1c(C2CC2)n[nH]c1NC(=O)C1CCCN(C(=O)NCC(C)C)C1 (centres undefined) | 117.7
27 | CC(C)(C)c1csc(C2CCCCN2C(=O)CCn2cncn2)n1 (centres undefined) | -13.47
28 | Cc1nc(C)n(CC2CCCN2CCc2cccs2)n1 (centres undefined) | -19.79
29 | COCCOCCNS(=O)(=O)C1CS(=O)(=O)c2ccccc21 (centres undefined) | 2.377
30 | Cc1noc(C2CCC3(CCN(C(=O)c4ccnnc4)CC3)O2)n1 (centres undefined) | 98.77
31 | CCOCC(=O)NC1(c2cccc(Cl)c2)CC1 | -6.24
32 | CCC(CC)n1nc(C)cc1NC(=O)C1CCOC1 (centres undefined) | 10.26
33 | O=C(c1cccc(Cl)c1)N1CCCC(Nc2ccc(F)cc2)C1 (centres undefined) | -14.25
34 | COc1c(C2CCCN2C(=O)c2sc(C)nc2C)c(C)nn1C (centres undefined) | 94.35
35 | Cc1ccc(C#N)c(N2CCC3(CCC(=O)N(CC(N)=O)C3)CC2)n1 | -13.92
36 | Cn1c2c(c(=O)n1C)CN(C(=O)c1cnccn1)CCC2 | 106.7
37 | Cc1cc(C(=O)N2CCCC3(CN(C)C(=O)O3)C2)c2ccc(F)cc2n1 (centres undefined) | -8.064
38 | COCC(=O)N1CCC2(CCC2NS(=O)(=O)c2ccccc2)CC1 (centres undefined) | 2.757
39 | Cc1cccc(C2(NCCCS(C)(=O)=O)CCCC2)c1 | -2.725
40 | Cc1nc(-c2ccc(CC(=O)N3CCN(C(=O)C(C)C)CC3)cc2)cs1 | -9.711
41 | COCCNC(=O)Cn1ccc2sc(C)cc2c1=O | 165.3
42 | Cc1nsc(NC(=O)N2CCN(Cc3ccc(F)cc3)C(=O)C2)n1 | 3.543
43 | CC(C)n1ccnc1C1CCN(C(=O)c2ccccc2)CC1 | 1.199
44 | Cc1n[nH]c(=O)c2c(NC(=O)CN3CCCC(C(F)(F)F)C3)oc(C)c12 (centres undefined) | 17.73
45 | Cc1ccc(C(N)=O)cc1NCCOc1cccc(C#N)c1 | -8.652
46 | CS(=O)(=O)N1CCCC12CCCN(S(=O)(=O)c1ccc(F)cc1)C2 (centres undefined) | -4.23

Row | Structure (SMILES) | Percent Effect [%]
47 | Cc1nnc(CN(C)CCCOc2cccc(Cl)c2)o1 | -9.851
48 | CC(=O)c1cc(CN2C[C@@H](C(=O)O)[C@H](c3cccnc3)C2)cs1 | -13.15
49 | Cc1ccc(CN2CCC3(CC2)C(=O)N(CCO)CCN3C)o1.O=C(O)C(F)(F)F.O=C(O)C(F)(F)F | 5.189
50 | Cc1cnc(C)c(N2CCC3(CCCN(C4CCOCC4)C3=O)C2)n1 (centres undefined) | 106.2
51 | COCCOCC(=O)NC(C#N)c1cccc(Cl)c1Cl (centres undefined) | -5.462
52 | COCCOc1ccc(NC(=O)C2CC(=O)N(C3CC3)C2)cn1 (centres undefined) | 124.3
53 | COc1ccc(F)cc1C[S+]([O-])CC(=O)NCc1ccccc1C (centres undefined) | 4.028
54 | Cc1occc1C(=O)N1CCc2c(CNS(C)(=O)=O)cncc2C1.Cl | 99.94
55 | COc1ccc(F)cc1C(=O)N1CCCC(n2nc(C)nc2C)C1 (centres undefined) | -10.5
56 | CC(C)c1ccc(OCCC(=O)NCCC(=O)N(C)C)cc1 | 5.568
57 | O=C1CC(NS(=O)(=O)N2CCOCC2)CN1CCc1ccccc1 (centres undefined) | 3.785
58 | CN(C)CCN1C[C@@H]2CN(S(=O)(=O)c3ccccc3)C[C@@H]2C1=O.O=C(O)C(F)(F)F | 104.5
59 | CSc1ccsc1C(=O)NCCNC(=O)C1CC1 | -5.162
60 | Cc1nc2c(c(=O)n1C)CCN(Cc1cc3cc[nH]c3cn1)CC2 | -4.621
61 | O=C(c1nc(Cc2c[nH]c3ccccc23)no1)N1CCCC1 | 91.24
62 | Cc1cc(C(=O)NCC2CCC3(CC2)OCCO3)[nH]n1 | -25.64
63 | CC(=O)N1CCN(C)CC(COCc2ccccc2)C1 (centres undefined) | -1.846
64 | CC(C)(C)c1noc(OCC(=O)NC2CCCC2)n1 | -14.46
65 | Nc1cc(-c2c[nH]nc2C2CCCCN2C(=O)C2CCCC2)ccn1 (centres undefined) | 118.9
66 | Cn1ccc(CN2CCCC23CCN(Cc2cccc(F)c2)CC3)n1.O=C(O)C(F)(F)F.O=C(O)C(F)(F)F | 121.8
67 | COc1ccc(CNCCc2cccc(C(N)=O)c2)cc1C | -2.965
68 | CC(CN1CCCC1)C(=O)NCC1CCN(c2cnn(C)c(=O)c2)CC1 (centres undefined) | -3.002
69 | CNCC[C@H]1CC(C)(C)Oc2ccc(OCC3CC3)cc21 | 114.8
